Test results taken from ChEMBL document CHEMBL1201862, “PubChem BioAssay data set” (2004).
“And” between values parts separate entries of the source, which are not always exact repeats. Identical values can stand only once. About 2,100 (0.53%) of roughly 400,000 compounds were called active. Another 14% or so got no clear call; they are omitted. The sample holds actives, similar compounds and a random draw of the others, so the mix is not that of the screen. The rule behind the calls is not given here.

molecular target: Ataxin-2 (Homo sapiens) (UniProt Q99700); experiment: qHTS for Inhibitors of ATXN expression.; format: functional
Sequence (Q99700 whole entry): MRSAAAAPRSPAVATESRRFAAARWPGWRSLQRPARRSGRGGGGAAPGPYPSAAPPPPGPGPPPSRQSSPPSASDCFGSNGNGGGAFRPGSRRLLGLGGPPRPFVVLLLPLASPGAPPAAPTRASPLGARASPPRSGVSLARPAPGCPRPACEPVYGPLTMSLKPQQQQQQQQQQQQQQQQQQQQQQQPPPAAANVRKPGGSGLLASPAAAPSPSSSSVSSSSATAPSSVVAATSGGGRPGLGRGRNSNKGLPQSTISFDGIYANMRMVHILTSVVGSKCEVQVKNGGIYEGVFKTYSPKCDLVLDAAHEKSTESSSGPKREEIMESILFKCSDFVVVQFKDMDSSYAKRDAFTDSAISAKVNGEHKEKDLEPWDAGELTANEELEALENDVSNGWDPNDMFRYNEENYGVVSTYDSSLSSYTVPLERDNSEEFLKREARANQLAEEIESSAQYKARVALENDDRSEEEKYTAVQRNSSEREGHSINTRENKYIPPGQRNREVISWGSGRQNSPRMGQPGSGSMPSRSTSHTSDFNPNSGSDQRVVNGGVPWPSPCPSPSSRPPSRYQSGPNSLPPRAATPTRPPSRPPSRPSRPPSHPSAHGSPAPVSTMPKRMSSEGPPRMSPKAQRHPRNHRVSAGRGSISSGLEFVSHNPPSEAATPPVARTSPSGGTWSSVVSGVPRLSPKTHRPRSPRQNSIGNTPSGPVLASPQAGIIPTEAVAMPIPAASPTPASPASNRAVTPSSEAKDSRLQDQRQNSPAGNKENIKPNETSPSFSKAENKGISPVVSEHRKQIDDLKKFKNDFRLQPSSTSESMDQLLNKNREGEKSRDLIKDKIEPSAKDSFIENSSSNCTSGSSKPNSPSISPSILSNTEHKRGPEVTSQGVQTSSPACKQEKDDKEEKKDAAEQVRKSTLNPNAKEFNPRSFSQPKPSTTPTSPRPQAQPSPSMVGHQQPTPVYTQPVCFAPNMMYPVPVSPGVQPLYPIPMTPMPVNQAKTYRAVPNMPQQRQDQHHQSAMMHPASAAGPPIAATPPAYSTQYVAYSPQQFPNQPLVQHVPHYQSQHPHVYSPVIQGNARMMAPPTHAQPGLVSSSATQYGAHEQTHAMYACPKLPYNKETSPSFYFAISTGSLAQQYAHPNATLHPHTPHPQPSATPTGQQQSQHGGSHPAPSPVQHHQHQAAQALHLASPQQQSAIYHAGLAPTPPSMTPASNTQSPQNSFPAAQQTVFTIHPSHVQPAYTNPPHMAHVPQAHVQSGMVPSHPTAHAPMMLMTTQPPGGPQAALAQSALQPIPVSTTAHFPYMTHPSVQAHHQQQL

Structure (SMILES) | Potency
Cc1cccc(NC(=O)CSc2nc3ccc(NC(=O)c4ccccc4)cc3s2)c1 | 39.8 µM (active)
CCOc1ccccc1NC(=O)c1sc2nc(-c3ccc(OC)cc3)ccc2c1N | inactive
S=C(NNC(=S)NC1CC2C=CC1C2)NC1CC2C=CC1C2 (stereo not drawn) | inactive
CC[C@H]1C(c2ccc(F)cc2)=NN(c2ccccc2)[C@@H]1CO | inactive
Cc1[nH]c2ccccc2c1/C=C/C(=O)c1ccncc1 | inactive
CC(C)(C)c1ccc(C(=O)N2CCC(=O)N(C(COCc3ccccc3)Cc3ccccc3)CC2)cc1 (stereo not drawn) | 28.2 µM (active)
COc1ccc(-c2csc(NC(C)c3nc4cc(Cl)c(Cl)cc4n3CCCO)n2)cc1 (stereo not drawn) | 39.8 µM (active)
COC(=O)c1cc(-c2ccc(Br)cc2)c2c(=O)n(C)c(=O)n(C)c2n1 | inactive
CNC(=O)/C(C#N)=C/c1ccc(-c2ccc(Cl)cc2)o1 | inactive
Cc1ccc(C(=O)Nc2ccc(S(=O)(=O)Nc3ncccn3)cc2)cc1[N+](=O)[O-] | inactive
COc1cccc(OC)c1C(=O)Nc1ccc(Br)c(C(=O)c2ccccc2)c1 | inactive
CC[C@]12c3[nH]c4ccc(Cl)cc4c3CCN1C(=O)[C@@H](CC(=O)NC/C=C(\C)CCC=C(C)C)C[C@@H]2C(=O)N1CCN(C(=O)C2CC2)CC1 | 25.1 µM (active)
O=C(OCc1nc(O)c2c(-c3ccccc3)csc2n1)c1cc(Cl)ccc1[N+](=O)[O-] | inactive
COc1cc([N+](=O)[O-])cc(/C=C2/SC(=S)N(Cc3ccccc3)C2=O)c1O | 20 µM (active)
Cc1ccc(C(=O)NNC(=O)COC(=O)COc2ccccc2C#N)cc1 | inactive
CCCCNC(=O)c1ccc(Cn2c(=S)[nH]c3c([nH]c4ccc(OC)cc43)c2=O)cc1 | 39.8 µM (active)
CCC(=O)NC1=C(Cl)C(=O)C(NC(=O)CC)=C(Cl)C1=O | 5.01 µM (active)
Cc1c(C(=O)Nc2ccc(S(=O)(=O)N(C)C3CCN(C)CC3)cc2)oc2c(Cl)cccc12 | 39.8 µM (active)
CCn1c(=O)c(C(=O)NCc2ccc3c(c2)OCO3)c(O)c2ccccc21 | inactive
COc1cc2ccc(=O)oc2cc1O | inactive
CN(CCOc1ccc(Cl)cc1)C(=O)c1ccccc1SCC(=O)N1CCCC1 | inactive
Cc1cccn2c(=O)c3cc(C(=O)NCC4CCCO4)c(=N)n(CCc4ccccc4)c3nc12 (stereo not drawn) | inactive
CCN(CC)c1ccc2cc(-c3nnc(-c4ccncc4)o3)c(=O)oc2c1 | inactive
CC(=O)[C@]1(O)Cc2c(O)c3c(c(O)c2[C@@H](O[C@H]2C[C@H](N)[C@H](O)[C@H](C)O2)C1)C(=O)c1ccccc1C3=O | 35.5 µM (active) and 20 µM (active)
Cc1ccc2nc(N3CCN(C)CC3)c(C=O)c(=O)n2c1 | inactive
COc1cc(/C=C2\C(=N)N3N=CSC3=NC2=O)cc(Br)c1OC(=O)c1ccco1 | inactive

Structure (SMILES) | Potency
Cc1cccc(CNC(=O)CCCn2nc(C)c3c(C)n(-c4ccccc4)nc3c2=O)c1 | inactive
N=c1c(C(=O)NCC2CCCO2)cc2c(=O)n3ccccc3nc2n1Cc1ccc(Cl)cc1 (stereo not drawn) | inactive
COC(=O)C1=NN(c2ccc(C)cc2)C2C(=O)N(c3ccccc3OC)C(=O)C12 (stereo not drawn) | inactive
Nc1ccc2[nH]c(-c3ccc(Cl)cc3)nc2c1 | 31.6 µM (active)
Cc1ccc(C2C=C(c3ccccc3)Nc3ncnn32)cc1 (stereo not drawn) | inactive
O=C(NCc1ccco1)c1cccc2c1C(=O)c1ccc(N3CCC(Cc4ccccc4)CC3)cc1S2(=O)=O | inactive
CCc1noc(C)c1C(=O)N1CCN(c2cccc(Cl)c2)CC1 | inactive
Nc1ccccc1SC(C[N+](=O)[O-])c1ccccc1 (stereo not drawn) | 39.8 µM (active)
CCOC(=O)c1cnc(-n2nc(C)cc2C)nc1Nc1ccc(O)cc1 | inactive
O=C1/C(=C\c2cc([N+](=O)[O-])ccc2O)SC(=S)N1Cc1ccc(Cl)cc1 | 35.5 µM (active)
CCCc1nc2c(=O)n(C)c(=O)nc-2n(C)n1 | 8.44 µM (active)
Brc1ccc(COc2ncnc3ccccc23)cc1 | inactive
Nc1ccc(C#Cc2ccc3c(=O)c4ccccc4oc3c2)cc1 | inactive
COc1ccc2noc3c2c1C(=O)c1ccccc1-3 | 39.8 µM (active)
CCOC(=O)c1c(N)n(CCOC(=O)c2cccs2)c2nc3ccccc3nc12 | inactive
Cc1nn(C(C)C(=O)NCC2CCCO2)c(C)c1[N+](=O)[O-] (stereo not drawn) | inactive
O=C(CNC(=O)C1CCCCC1)OCn1nnc2ccccc2c1=O | inactive
c1ccc(N/N=C(\Cc2ncc[nH]2)c2ccccc2)cc1 | inactive
CNC(=O)COC(=O)c1c2c(nc3ccccc13)CCC2 | inactive
O=C(O)COc1c(Cl)cc(/C=C2/NC(=O)NC2=O)cc1Br | inactive
O=C1C=C(NCCc2ccccc2)C2(CCCCC2)O1 | inactive
Cc1cc2nc3ccc(N(C)C)cc3nc2cc1N | 25.1 µM (active)
CCCOc1ccc(/C=N/Nc2cccc([N+](=O)[O-])c2)c(O)c1 | inactive
COc1ccc(C2=CC(c3ccc(Cl)cc3)n3cnnc3N2)cc1OC (stereo not drawn) | inactive
CC(=O)/C=C/n1c(=S)oc2ccccc21 | 9.47 µM (active)
C/C(=N\Nc1ncc(Cl)cc1Cl)c1ccccn1 | inactive

Structure (SMILES) | Potency
CC(C)(C)NCC(O)CON=C1c2ccccc2-c2ccccc21 (stereo not drawn) | inactive
Cc1ccccc1Nc1nc(N)nc(CN(C)Cc2ccccc2Cl)n1 | inactive
CCOc1ncccc1C(=O)NC(C)CCc1ccccc1 (stereo not drawn) | inactive
Cc1ccc(S(=O)(=O)c2c(N)n(-c3ccccc3)c3nc4ccccc4nc23)cc1 | inactive
CNc1nc(-c2cccs2)cc(C(F)(F)F)c1C#N | inactive
CC(C)c1c(C(=O)N/N=C/c2ccco2)nnn1-c1nonc1N | inactive
CCn1ccc2c(OCC(=O)Nc3ccc(C)c(Cl)c3)cccc2c1=O | 39.8 µM (active)
COc1ccc(CNc2nc3ccccc3n2C(C)C)cc1 | inactive
C=CCn1cc[n+](-c2nc3ccccc3nc2[N-]S(=O)(=O)c2cccs2)c1 | inactive
O=S(=O)(NCCc1cccs1)c1ccc(Br)cc1 | inactive
CCOc1cc(CNc2ccc(O)cc2)cc(Br)c1OCc1ccccc1 | 20 µM (active)
Cc1cc(-c2nc3cccnc3s2)ccc1NS(=O)(=O)c1cccs1 | inactive
CCCc1cc(=O)oc2c(C)c(O[C@@H]3O[C@H](CO)[C@@H](O)[C@H](O)[C@H]3O)ccc12 | inactive
Cc1c(CCOC(=O)CC23CC4CC(CC(C4)C2)C3)sc[n+]1CC(=O)c1ccccc1 | 29.9 µM (active)
O=C(/C=C/c1cn(CC(O)CN2CCCCC2)c2ccccc12)c1ccccc1 (stereo not drawn) | inactive
COc1cccc(-c2cc(C(=O)N/N=C/c3cccc(OC)c3OC)c3ccccc3n2)c1 | inactive
Cc1ccc(S(=O)(=O)Nc2nc3n(n2)C(c2ccc(Cl)cc2)C=C(c2ccccc2)N3)cc1 (stereo not drawn) | inactive
O=C(Nc1ccc(Cl)c(S(=O)(=O)N2CCOCC2)c1)c1ccc(OCC2CCCO2)cc1 (stereo not drawn) | 11.2 µM (active)
Nc1c(S(=O)(=O)c2ccccc2)c2nc3ccccc3nc2n1/N=C/c1cccc(O)c1 | 39.8 µM (active)
Cc1ccc2nc(-c3ccc(NC(=O)c4cccnc4)cc3)oc2c1 | 25.1 µM (active)
NCCNc1ccc(C(=O)N2c3ccccc3Sc3ccccc32)cc1[N+](=O)[O-] | 14.1 µM (active)
COc1ccccc1Cc1c(-c2ccc(OC)c(OC)c2)nc2ccc(Cl)cn12 | 39.8 µM (active)
CCN(CC)CC(C)CNC(=O)c1cc(-c2ccc(Br)s2)nc2ccccc12 (stereo not drawn) | 14.1 µM (active)
COc1ccc(CNc2oc(/C=C/c3cccc(OC)c3)nc2C#N)cc1 | inactive
COc1cc(OC)c2c(OC)cccc2n1 | inactive
Nc1cc(C(F)(F)F)cc([N+](=O)[O-])c1N | inactive

Structure (SMILES) | Potency
Nc1cccc2c1C(=O)N(c1ccccc1)C2=O | inactive
COc1ccc(CNC(=O)C/C(C)=N/NC(=O)c2ccc([N+](=O)[O-])cc2Cl)cc1 | inactive
Cc1cccc(C(=O)N2CCC(=O)N([C@H](COCc3ccc(Cl)cc3)Cc3ccccc3)CC2)c1 | 39.8 µM (active)
O=C(C=Cc1ccccn1)c1ccccc1O | 39.8 µM (active)
COc1ccc2c3c(cccc13)C(=O)CC2 | inactive
Cc1ccc(C)c(OCCn2c(C3CC(=O)N(Cc4ccc(F)cc4)C3)nc3ccccc32)c1 (stereo not drawn) | 39.8 µM (active)
NS(=O)(=O)c1ccc(NC(=O)COC(=O)COc2cccc(C(F)(F)F)c2)cc1 | inactive
CCCCNC(=O)COC(=O)c1c2c(nc3ccccc13)/C(=C/c1cccs1)CC2 | inactive
CC[C@@H]1CC=C[C@H]2[C@H]1C(=O)N(Cc1ccccc1)[C@H]2c1ccoc1 | 35.5 µM (active)
CC(C)C(NC(=O)C1CCCCC1)C(=O)NC1CCCC(C)C1C (stereo not drawn) | inactive
Nc1[nH]cnc2c(C3OC(CO)C(O)C3O)cnc1-2 (stereo not drawn) | 0.299 µM (active)
O=c1c2ccccc2[nH]c2ccccc12 | inactive
O=C(COC(=O)COc1cccc2ccccc12)NCC(F)(F)F | inactive
CC(/C=C(\O)c1ccc(Br)cc1)=N/NC(=O)c1ccccc1 | inactive
CN(C)CCCN(C(=O)/C=C/c1cccs1)c1nc2ccc(F)cc2s1 | 39.8 µM (active)
C(=C\c1nccc2c1[nH]c1ccccc12)/c1ccccc1 | inactive
COc1ccc(C(C(=O)NC2CCCCC2)N(C(=O)CCl)c2ccc(C)cc2)cc1 (stereo not drawn) | 7.08 µM (active)
CCOC(=O)C1CCN(C(=O)c2cc3c(=O)n4ccccc4nc3n2C)CC1 | inactive
Cc1ccc(Oc2ncnc(N)c2[N+](=O)[O-])cc1 | inactive
CCOC(=O)c1cc2c(=O)n3ccccc3nc2n(Cc2ccco2)/c1=N/C(=O)c1ccc(OC)cc1 | inactive
COc1cccc(C(C(=O)NC(C)(C)C)N(C(=O)CCC(=O)Nc2cc(C)on2)c2ccc3c(c2)OCCO3)c1OC (stereo not drawn) | inactive
OC(COC(c1ccc(Cl)cc1)c1ccc(Cl)cc1)CN1CCc2ccccc2C1 (stereo not drawn) | 25.1 µM (active)
CCOC(=O)c1c(N)sc(C(=O)Nc2ccccc2)c1C | inactive
Fc1cccc(Cl)c1CNc1ccc(N2CCCC2)cc1 | inactive
S=C(NCCCN1CCOCC1)N1CCN(c2nc(-c3ccc(Cl)cc3)cs2)CC1 | 31.6 µM (active)
